Laboratory results as given in ChEMBL document CHEMBL1157539, “Thousands of chemical starting points for antimalarial lead identification” (Nature, 2010).

system: Plasmodium falciparum; assay: GSK_TCMDC: Inhibition of Plasmodium falciparum 3D7 in whole red blood cells, using parasite LDH activity as an index of growth. Test compounds present at 2uM; format: functional

| Structure (SMILES) | Inhibition [%] |
| --- | --- |
| CCN(CC)CCN(Cc1ccc(-c2ccc(C(F)(F)F)cc2)cc1)C(=O)Cn1c(CCc2ccccc2F)nc(=O)c2ccccc21.O=C(O)C(O)C(O)C(=O)O | 95 |
| COc1ccccc1C(C)NCC(=O)Nc1ccccc1Sc1ccccc1 (stereo not drawn) | 89 |
| Nc1nccc2ccc(-c3ccsc3)cc12.O=C(O)C(F)(F)F | 100 |
| Br.COc1ccccc1CCCON1C(=N)N=C(N)NC1(C)C | 95 |
| COc1cc(CN2CCC(N3CCc4cc(NC(=O)c5cc(C)on5)ccc43)C2)ccc1F (stereo not drawn) | 91 |
| COc1ccc(CN(C)CCCOc2ccc(NC(=O)C=Cc3ccc(C(C)(C)C)cc3)cc2)cc1OC | 100 |
| Cc1cc(N[C@@H](Cc2ccccc2)C(=O)NCCOc2ccccc2)nc(NCCc2ccc(F)cc2)n1.O=C(O)C(F)(F)F | 99 |
| COc1ccc(-c2cc(Nc3nc(-c4cccc(Cl)c4)nc4ccccc34)ccn2)cc1 | 100 |
| CCN(CC)CCN(Cc1ccc(-c2ccc(C(F)(F)F)cc2)cc1)C(=O)c1c[nH]c2ccc(Br)cc12 | 90 |
| COc1ccc(-c2cnc3[nH]cc(-c4ccc(C(=O)O)cc4)c3c2)cn1.O=C(O)C(F)(F)F | 95 |
| CC1(C)NC(N)=NC(=N)N1OCc1cccc(Cl)c1Cl.Cl | 92 |
| O=C(Nc1cccc(CN2CCCN(Cc3ccccc3)CC2)c1)c1ccc(-c2ccccc2)cc1.O=C(O)C(F)(F)F | 85 |
| O=C(NCCCN1CCN(c2cccc(Cl)c2)CC1)c1ccc(-c2nc3cc(Cl)c(Cl)cc3[nH]2)c(F)c1 | 100 |
